Data reported in PubChem BioAssay AID651930 (Southern Research Specialized Biocontainment Screening …, 2012).
Unmarked numbers belong to inactive results. How the calls were made is not given here.

Test: Vero 76 cell cytotoxicity, dose response, cytotoxicity control for VEEV inhibitor project, set 9 (AID 651930)
Conditions: Vero 76 cytotoxicity; series mostly up to 25 µM; viability: at the top concentration

Compared with `CN(C)c1cccc(-n2c(CN3CCNCC3)nc3ccc([N+](=O)[O-])cc3c2=O)c1`, `COc1cccc(-n2c(CN3CCNCC3)nc3ccc([N+](=O)[O-])cc3c2=O)c1` is lower in “viability” value: 99.6% for the first, 84.9% for the second.

Going from `CCN1CCN(Cc2nc3ccc([N+](=O)[O-])cc3c(=O)n2C)CC1` to `CCN1CCN(Cc2nc3ccc([N+](=O)[O-])cc3c(=O)n2-c2ccccc2)CC1`, the “viability” value rises from 85.9% to 96.5%.

First: CCN1CCN(Cc2nc3ncccc3c(=O)n2-c2ccccc2)CC1
Second: CCN1CCN(Cc2nc3c([N+](=O)[O-])cccc3c(=O)n2-c2ccccc2)CC1
The “viability” value of the first is higher: 94.2% for the first, 84.3% for the second.

First: CCN1CCN(Cc2nc3ccc(C(=O)O)cc3c(=O)n2-c2ccccc2)CC1
Second: CCN1CCN(Cc2nc3ccc(S(=O)(=O)O)cc3c(=O)n2-c2ccccc2)CC1
The “viability” value of the first is lower: 87.7% for the first, 97.8% for the second.

Going from `O=c1nc(Nc2ccc(F)cc2)sc2ncccc12` to `O=c1nc(Nc2ccc(OCc3ccccc3)cc2)sc2ncc([N+](=O)[O-])cc12`, the “viability” value falls from 96.5% to 96.3%.

Compared with `O=c1c2cc([N+](=O)[O-])ccc2nc(CN2CCNCC2)n1-c1ccccc1`, `O=c1c2cc([N+](=O)[O-])ccc2nc(CN2CCNCC2)n1-c1ccccc1F` is higher in “viability” value: 96.2% for the first, 102% for the second.

Going from `O=c1c2cc([N+](=O)[O-])ccc2nc(C2CCNCC2)n1-c1ccccc1` to `CCN1CCN(Cc2nc3ccc(C#N)cc3c(=O)n2-c2ccccc2)CC1`, the “viability” value rises from 82.6% to 87.5%.

With `CN1CCN(C)C(=Nc2ccc([N+](=O)[O-])cc2C(=O)Nc2ccccc2)C1` the “viability” value was 83.9%.

Compared with `CCN(CC)c1nc(=O)c2cccnc2s1`, `O=c1nc(Nc2ccc(OCc3ccccc3)cc2)sc2ncccc12` is lower in “viability” value: 102% [at 50 µM] for the first, 86.4% [at 50 µM] for the second.

Going from `O=C1CN(Cc2nc3ccc([N+](=O)[O-])cc3c(=O)n2-c2ccccc2F)CCN1` to `CCN1CCN(C)CC1=Nc1ccc([N+](=O)[O-])cc1C(=O)Nc1ccccc1`, the “viability” value rises from 93.4% [at 50 µM] to 93.7% [at 50 µM].

With `CN1CCN(C)C(=Nc2ccc(F)cc2C(=O)Nc2ccccc2)C1` the “viability” value was 99.3% [at 50 µM].
